# Compound activity deposited in PubChem BioAssay by National Center for Advancing Translational Sciences (NCATS).
# ATXN2 expr inh: inhibitors of ATXN2 expression. hit rate 0.72% among 360,000. HEK-293 ATXN2-luciferase reporter, luminescence, 24 h. Potency, µM (titrated, usually from 57 µM), without a hit: at the highest dose activity change, negative = inhibition, most hits filed as inhibitors; also: % is scaled to controls: 0 for no effect and ±100 for the full control effect; nearly all actives have a fitted effect of over 55% in size
#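 qHTS (up to 57 uM final) was run with 24 h compound exposure of reporter cells at 37 °C. Each well was multiplexed: SteadyGlo luminescence measured ATXN2-luciferase expression after a fluorogenic Gly-Phe-AFC viability readout (25 uM final).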
# HepG2 tox: kills HepG2 cells in TGF-b inhibitor counter-screen; HepG2 CAGA-GFP viability, ATP luminescence, 18 h; Potency, µM (highest dose often 46.1 µM), for inactives: at the highest dose activity change, negative = cytotoxicity, actives largely listed as cytotoxic; hit rate 0.76% among 410,000; AID 588856
#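 CellTiter-Glo luminescence gave cytotoxicity after 18 hours at 37 degrees C. The cells were HepG2 CAGA-GFP in 1% FBS DMEM, stimulated with 500 pg/mL TGF-beta after compound addition. %Activity was normalised to no-cell wells (complete cell-killing) and DMSO (no toxicity), and curves were fitted and classified.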
# Nrf2 inh: inhibitors of Nrf2 signaling | A549 ARE-Fluc reporter, luciferase luminescence, 18-24 h | hit rate 2.1% among 360,000 | AID 504444 | Potency, µM (titrated, usually from 46 µM), inactives show at the top dose activity change, negative = inhibition, most hits filed as inhibitors; also: % is scaled to controls: 0 for no effect and ±100 for the full control effect; nearly all actives have a fitted effect of over 60% in size
#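 Quantitative HTS in A549 cells stably bearing an antioxidant response element-firefly luciferase construct. Inhibition of Nrf2-driven transcription was scored by luminescence after 18-24 h of compound exposure at 37 °C.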
# A549 tox: counter-screen for Nrf2 inhibitors: cytotoxicity in A549 cells | A549 ARE-Fluc cells, CellTiter-Fluor viability, 18-24 h | Potency, µM (titrated, usually from 46 µM), without a hit: top-dose activity change, negative = cytotoxicity, most hits filed as inhibitors | hit rate 0.16% among 390,000 | AID 504648; also: % is scaled to controls: 0 for no effect and ±100 for the full control effect
#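 Cytotoxicity counterscreen: CellTiter-Fluor fluorescence was measured in A549 ARE_Fluc cells after 18-24 h of compound exposure in a concentration series. The subsequent BugLite luminescent read reports ARE-luciferase activity.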
# TGFb SMAD3 inh: blocks TGF-b signaling; AID 588855; Potency, µM (series often up to 46.1 µM), for the others: at the highest dose activity, negative = inhibition, usual class: inhibitors; HepG2 CAGA-GFP TGF-b/SMAD3 reporter, GFP fluorescence, 18 h; TGF-beta stimulated, 500 pg/mL final; hit rate 1.2% among 410,000; also: % is scaled to controls: 0 for no effect and ±100 for the full control effect; nearly all actives have a fitted effect of over 65% in size
#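 GFP signal (ex488/em500-530) from TGF-beta-stimulated HEPG2 CAGA-GFP cells, 500 pg/mL final, 18 h at 37 degrees C in DMEM plus 1% FBS, normalized to unstimulated and DMSO-stimulated controls.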
# S2 tox: cell viability loss in ATXN counter-screen; Potency, µM (series often up to 56.7 µM), actives largely listed as cytotoxic; AID 651635; hit rate 0.49% among 400,000; S2 cells (HEK-293 line with an ATXN2-luciferase reporter) viability, CellTiter-Fluor protease fluorescence, 24 h; also: nearly all actives have a fitted effect of over 40% in size
# Active calls of the source: *; i = inactive; ? = inconclusive; / = not tested or not shown; ! = not active in a repeat; [ ] = another dose, or the depositor's remark. Most compounds without a hit are left out; they make up all but 3.8% or so of the library. Calls follow the shape of the dose curve; as a rule, active = well fitted curve in the direction sought with a large enough effect; inconclusive = small, poorly fitted or top-dose-only effect, or another doubt; inactive = no such curve, though single readings can be large; an effect the other way counts as inactive or inconclusive. Potency is read from the fitted curve at half-maximal effect.
SMILES,ATXN2 expr inh,HepG2 tox,Nrf2 inh,A549 tox,TGFb SMAD3 inh,S2 tox
CCCS(=O)(=O)NC(=O)C1(C)CCN(C(=O)c2ccc(C(F)(F)F)nc2C)C1 (stereo unspecified),6.4%,1.9%,/,/,-0.4%,i
O=C1Nc2cc(C(=O)NCCCN3CCCC3)ccc2S/C1=C\c1ccccc1,/,15.8µM*,-21.4%,1.9%,?,?
CCOc1cc(/C=N\NC(=O)c2ccc(NC(=O)C(C)(C)C)cc2)ccc1OC(=O)c1ccc(C)cc1,-6.4%,-10.4%,10.3µM*,-7.2%,2.2%,i
COc1ccc(CNc2nc(-c3ccc(OC)c(OC)c3)cc(C(F)(F)F)n2)cc1,0.8%,-23.7%,1.2%[9.27 µM],0.0%,?,i
CN(C)CCn1c2ccccc2c2nc3ccc([N+](=O)[O-])cc3cc21,3.16µM*,-5.9%,?,?,?,i
COc1ccc(/C=N/Nc2cc(C)nc(-n3nc(C)cc3C)n2)cc1,20µM*,-24.3%,?,-1.7%,0.0%,?
O=C(NCCNC(=O)c1ccccc1O)c1ccccc1O,-3.8%,5.2%,9.0%,9.1%,2.1%,i
O=C(Nc1ccc(S(=O)(=O)Nc2cnc3ccccc3n2)cc1)c1ccc(Cl)cc1Cl,-5.9%,3.6%,?,-0.5%,?,i
O=C(Nc1ccccc1)N1CCN(c2cccc(C(F)(F)F)c2)CC1,-22.1%,-20.3%,23.1µM*,-16.2%,2.0%,i
CCOC(=O)c1ccc(Nc2c(CC)c(C)nc3ncnn23)cc1,-7.1%,-1.0%,25.9µM*,-18.0%,-3.7%,i
C=CCn1c(CNc2ccccc2)nnc1SCC(=O)N/N=C/c1ccccc1O,17.8µM*,-28.4%,/,-5.3%,?,i
Cc1cc(N(C)C)cc(C)c1N=Nc1cc[n+]([O-])cc1,/,-47.0%,/,/,0.2%,11.2µM*
CCN(CC)c1ccc(NC(=O)c2cnn(-c3ccccc3)c2-n2cccc2)c(C)c1,-11.6%,-16.3%,2.3%,8.5%,-0.2%,i
CCO[C@@H]1OC(C(=O)N2CCN(Cc3ccccc3)CC2)=C[C@H](c2ccc(C(F)(F)F)cc2)[C@H]1CCCO,0.0%,-32.6%,-23.3%,-7.8%,12.6µM*,?
CCc1nn(CC(=O)N2CCCCC2)c(=O)c2cc3sccc3n12,/,-8.4%,-8.3%,4.0%,?,/
FC(F)(F)c1cccc(N2CCN(C(=S)NCC3CCCO3)CC2)c1 (stereo unspecified),-20.8%,-12.2%,13µM*,?,?,i
CCCC(NC(=O)CCl)c1ccccc1 (stereo unspecified),0.1%,-25.5%,?,-18.2%,?,?
COC(=O)c1cc2c([nH]c1=O)CC(c1ccccc1)CC2=O (stereo unspecified),/,-17.7%,/,/,-12.8%,/
CN(C)c1ncnc2c1ncn2[C@H]1CN(Cc2cccnc2)C[C@@H](CO)O1,-2.3%,8.4%,/,/,2.4%,i
COC(=O)c1cc(=O)n(-c2ccc(F)cc2)c(=Nc2ccc(F)cc2)s1,?,-100.3%,20.6µM*,?,?,/
COc1ccc(-c2c(C)[nH]n3c(=O)c(Cc4ccccc4)c(C)nc23)cc1OC,-30.9%,-12.5%,?,-12.3%,-5.6%,i
CCOc1ccc(C(=O)OCCN(CC)CC)cc1,21.2%,13.8%,/,-8.8%,4.4%,i
O=C(NCCC1CCCCN1S(=O)(=O)c1ccc(F)cc1)C(=O)NCC1CCCO1 (stereo unspecified),2.0%,-18.3%,-1.3%,1.4%,2.2%,i
Cc1cc2c3c([nH]c2cc1S(=O)(=O)N1CCC2(CC1)OCCO2)CC(C)(C)CC3=O,/,-29.7%,23.1µM*,15.9%,-11.6%,?
CC(C)N(C(=O)[C@H]1C[C@H](CC(=O)NCC23CC4CC(CC(C4)C2)C3)C(=O)N2CCc3c([nH]c4cc(-c5ccco5)ccc34)[C@]12C)C(C)C,11.3%,2.0%,?,-21.2%,?,i
SMILES,ATXN2 expr inh,HepG2 tox,Nrf2 inh,A549 tox,TGFb SMAD3 inh,S2 tox
COCCn1c(=S)[nH]c2cc(C(=O)N3CCN(Cc4ccc5c(c4)OCO5)CC3)ccc2c1=O,-35.8%,-34.3%,?,-25.6%,15.8%,i
CCNc1c(C(=O)O)ccc2c1C(=O)c1ccccc1C2=O,-22.8%,-8.5%,?,-28.9%,-9.7%,i
Cc1ccc(C)c(CN2C(=O)C3(c4ccccc42)N(c2ccc(Cl)cc2)C(=O)CS3(=O)=O)c1 (stereo unspecified),15.7%,-20.3%,20.1%,11.2%,1.6%,i
Cc1ccc(NC(=O)COC(=O)c2c(-c3ccccc3)noc2C)cc1,-19.4%,3.9%,?,-5.5%,1.1%,i
CC(=O)Nc1ccc(S(=O)(=O)Nc2ccc(Cl)cn2)cc1,-13.4%,1.7%,-1.5%,-0.1%,15.3%,?
Fc1cc(-c2cccc3ncc(-c4cnn(C5CCNCC5)c4)nc23)cc(F)c1CN1CCOCC1,24.3µM*,/,/,/,/,/
COc1cc2c(C(=O)N3CCOCC3)c(CSc3ccccc3)n(C)c2cc1Br,?,-21.5%,25.9µM*,?,?,i
COc1ccc(Cl)cc1NC(=O)CN(C)C(=O)CCC(=O)c1cc(C)sc1C,-17.5%,-8.1%,8.2µM*,16.4µM*,13.1%,i
O=C(c1ccc2c(=O)n3c(nc2c1)CCCCC3)N1CCN(c2ccc([N+](=O)[O-])cc2)CC1,-36.0%,-19.2%,23.1µM*,?,-23.1%,i
CC(=O)Oc1ccc(C(=O)O)cc1OC(C)=O,-4.4%,-1.8%,-8.0%,1.1%,4.4%,i
COc1ccc2[nH]c(C(=O)NCCN3CCCCC3)cc2c1,-5.3%,7.94µM*,7.6%,0.2%,-8.5%,i
CNc1ccc(/C=C2\C=Cc3ccccc32)cc1,/,-52.5%,/,/,?,/
COc1ccc(Sc2nc(-c3ccccn3)ncc2OC)cc1,22.4µM*,-13.7%,-10.3%,-7.2%,-3.0%,?
CCn1nc(-c2ccccc2C)nc2c(=O)n(C)c(=O)nc1-2,/,0.631µM*,2.5%,23.1µM*,0.891µM*,/
COc1cc(OC)c(OC)cc1/C=C1\CCC/C(=C\c2cc(OC)c(OC)cc2OC)C1=O,?,-13.8%,?,?,?,?
O=C1COc2ccc(S(=O)(=O)CCC(=O)NC3CCCCC3)cc2N1,5.2%,0.8%,-0.4%,-4.7%,-9.6%,i
CCCCCCCCC(=O)N/N=C(\C)c1ccc(O)cc1O,17.8µM*,-22.9%,?,?,?,?
Cc1ncc(C[n+]2csc(CCO)c2C)c(N)n1,-2.1%,-17.6%,14.6µM*!,?,-3.8%,i
